About 83,000 compounds went through this panel and 20% of them were active in at least one assay; those are over-represented in the sample as a whole.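 Growth was measured after 48 h exposure to one concentration of compound in 96-well plates. Values under 10 count as active.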 Active and inactive are the calls of the source.
Key:
Experiment in all cases: NCI-60 one-dose screen, 48 h (100 = growth as untreated, 0 = no growth, -100 = all killed)
Settings in all cases: 10 µM
DU-145 prostate = test system: DU-145 prostate
K-562 leukemia = test system: K-562 leukemia
MALME-3M melanoma = test system: MALME-3M melanoma
MDA-MB-231 breast = test system: MDA-MB-231 breast
SF-268 CNS = test system: SF-268 CNS
SF-295 CNS = test system: SF-295 CNS
SF-539 CNS = test system: SF-539 CNS
UACC-257 melanoma = test system: UACC-257 melanoma
M14 melanoma = test system: M14 melanoma
HCT-15 colon = test system: HCT-15 colon
HT29 colon = test system: HT29 colon
SNB-75 CNS = test system: SNB-75 CNS
SNB-19 CNS = test system: SNB-19 CNS
U251 CNS = test system: U251 CNS
PC-3 prostate = test system: PC-3 prostate
SK-MEL-5 melanoma = test system: SK-MEL-5 melanoma
UACC-62 melanoma = test system: UACC-62 melanoma
LOX IMVI melanoma = test system: LOX IMVI melanoma
SK-MEL-28 melanoma = test system: SK-MEL-28 melanoma

Measured: growth

CC(=O)c1cc(C(=O)N2c3ccccc3Sc3ccccc32)n2ccc(C)cc12
inactive: DU-145 prostate 56.6% | K-562 leukemia 18.7% | MALME-3M melanoma 53.9% | MDA-MB-231 breast 46.4% | SF-268 CNS 49.4% | SF-295 CNS 36.5% | SF-539 CNS 32.7% | UACC-257 melanoma 31.6% | M14 melanoma 36.1% | HCT-15 colon 10.5% | HT29 colon 32.7% | SNB-75 CNS 83.1% | SNB-19 CNS 49.8% | U251 CNS 36.1% | PC-3 prostate 28.3% | UACC-62 melanoma 23.8% | SK-MEL-28 melanoma 48.7%
active: SK-MEL-5 melanoma -36.3% | LOX IMVI melanoma -40%

CCOC(=O)C(Cc1ccccc1)N1C(=O)/C(=C/N2N=C(c3ccc(OC)cc3)CC2c2ccc3ccccc3c2)SC1=S (configuration not stated)
inactive: DU-145 prostate 30.7% | K-562 leukemia 11.9% | SF-268 CNS 30.2% | SNB-75 CNS 40.6% | SNB-19 CNS 14.9% | PC-3 prostate 18.9%
active: MALME-3M melanoma -27.2% | MDA-MB-231 breast 3.55% | SF-295 CNS -78.2% | SF-539 CNS -27.2% | UACC-257 melanoma 1.02% | M14 melanoma 7.24% | HCT-15 colon -67.4% | HT29 colon -2.97% | U251 CNS -26.8% | SK-MEL-5 melanoma -98.2% | UACC-62 melanoma -76.7% | LOX IMVI melanoma -100% | SK-MEL-28 melanoma 9.31%

O=C(NO)c1ccc(-c2nc3ccc4[nH]ncc4c3c3c2CCCC3)cc1
active: DU-145 prostate 1.34% | MALME-3M melanoma -80.5% | MDA-MB-231 breast -27.6% | SF-268 CNS -53.6% | SF-295 CNS -17.9% | SF-539 CNS -97.4% | UACC-257 melanoma -18.8% | M14 melanoma -62.5% | HCT-15 colon -11% | HT29 colon 6.1% | SNB-75 CNS -77.1% | SNB-19 CNS -19.4% | U251 CNS -39.1% | SK-MEL-5 melanoma -88.9% | UACC-62 melanoma -65.8% | LOX IMVI melanoma -90.6% | SK-MEL-28 melanoma -55%
inactive: K-562 leukemia 10.1% | PC-3 prostate 15.8%

COc1ccc(OC)c(-c2cc(-c3c[nH]c4ccccc34)nc(N)c2C#N)c1
active: K-562 leukemia 8.61% | MALME-3M melanoma -3.02% | SF-268 CNS 9.75% | SF-295 CNS -69.4% | SF-539 CNS -60.3% | M14 melanoma -8.47% | HCT-15 colon 1.05% | HT29 colon -12.6% | SNB-75 CNS -8.84% | U251 CNS -1.3% | SK-MEL-5 melanoma -84.8% | UACC-62 melanoma -8.1% | LOX IMVI melanoma -65.8% | SK-MEL-28 melanoma 4.59%
inactive: DU-145 prostate 13% | MDA-MB-231 breast 12.8% | UACC-257 melanoma 22.4% | SNB-19 CNS 11.6% | PC-3 prostate 13.1%

CC(C)C1=C[C@@]23CC[C@@H]4[C@](C)(CCC[C@]4(C)C(=O)NCc4ccccc4)[C@H]2C[C@@H]1[C@H]1C(=O)CCC(=O)[C@H]13
inactive: DU-145 prostate 98.1% | K-562 leukemia 55.7% | MALME-3M melanoma 95.5% | MDA-MB-231 breast 86.5% | SF-268 CNS 80.4% | SF-295 CNS 83.1% | SF-539 CNS 72.2% | UACC-257 melanoma 77.6% | M14 melanoma 86.9% | HCT-15 colon 56% | HT29 colon 81.7% | SNB-75 CNS 80.8% | SNB-19 CNS 83.2% | U251 CNS 67% | PC-3 prostate 36.9% | SK-MEL-5 melanoma 69.3% | UACC-62 melanoma 59.6% | LOX IMVI melanoma 27% | SK-MEL-28 melanoma 68.6%

O/N=C(\CSc1nnc(-c2c[nH]c3ccccc23)n1-c1ccccc1)c1ccc(Cl)cc1
active: DU-145 prostate -30.9% | K-562 leukemia 6.93% | MDA-MB-231 breast -54.5% | SF-268 CNS -49% | M14 melanoma -47.3% | HCT-15 colon -48.1% | HT29 colon 4.47% | PC-3 prostate -38% | UACC-62 melanoma -43.2% | LOX IMVI melanoma -89.3%
inactive: MALME-3M melanoma 11.1% | SF-295 CNS 14.1% | SF-539 CNS 29.5% | UACC-257 melanoma 44.3% | SNB-75 CNS 48% | SNB-19 CNS 17.4% | U251 CNS 30.5% | SK-MEL-5 melanoma 21.2% | SK-MEL-28 melanoma 21.2%

CN(CCO)c1oc(-c2ccccc2)nc1[P+](c1ccccc1)(c1ccccc1)c1ccccc1
inactive: SF-268 CNS 11.4% | M14 melanoma 12.2% | HCT-15 colon 51.4% | U251 CNS 15.3% | PC-3 prostate 10.8% | SK-MEL-28 melanoma 12%
active: DU-145 prostate 4.07% | K-562 leukemia 9.88% | MALME-3M melanoma -12% | MDA-MB-231 breast -6.83% | SF-295 CNS -13.8% | SF-539 CNS 8.12% | UACC-257 melanoma -3.98% | HT29 colon 7.78% | SNB-75 CNS -2.5% | SNB-19 CNS 9.54% | SK-MEL-5 melanoma -93.3% | UACC-62 melanoma -30.2% | LOX IMVI melanoma -67.2%

COc1ccc(-c2cc(-c3cc(C(=O)c4ccc(Br)cc4)n4ccc(C)cc34)nc(N)c2C#N)cc1
active: SF-539 CNS 5.3%
inactive: DU-145 prostate 75.9% | K-562 leukemia 92.6% | MALME-3M melanoma 74.4% | MDA-MB-231 breast 59.7% | SF-268 CNS 93.9% | SF-295 CNS 89.1% | UACC-257 melanoma 88% | M14 melanoma 64.6% | HCT-15 colon 89.6% | HT29 colon 77.4% | SNB-75 CNS 108% | SNB-19 CNS 91.3% | U251 CNS 64.7% | PC-3 prostate 89.4% | SK-MEL-5 melanoma 87.5% | UACC-62 melanoma 81.2% | LOX IMVI melanoma 54.6% | SK-MEL-28 melanoma 69.6%
